Source: PubChem BioAssay (EPA / NIEHS)
Active and inactive are the calls of the source. Rule for the calls: active = hit-call score of the fitted dose curve at least 0.9, where 1 is the maximum; inactive = score below 0.9.

Experiments:
Conditions in all cases: mRNA level, 48 h; actives raise or lower the signal
[1] = read-out: ATP-citrate lyase (ACLY), ACLY (gene 47); test: LTEA_HepaRG_ACLY: Life Technologies and Expression Analysis (LTEA) Assay for ATP-citrate lyase (ACLY) using HepaRG (AID 2283466)
How it was run: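 qRT-PCR readout of ACLY transcript after 48 h chemical treatment of HepaRG cells; expression normalized to three housekeeping genes. Eight-point half-log series, highest 100 uM, 0.5% DMSO vehicle. Gain or loss fitted against DMSO baseline.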

[2] = read-out: Peroxisomal acyl-coenzyme A oxidase 1 (ACOX1) gene, ACOX1 (gene 51); test: LTEA_HepaRG_ACOX1: Life Technologies and Expression Analysis (LTEA) Assay for Peroxisomal acyl-coenzyme A oxidase 1 (ACOX1) gene using HepaRG (AID 2283467)
How it was run: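 HepaRG, 48 h chemical exposure, 8-pt half-log series from 100 uM top, 0.5% DMSO vehicle, duplicates. Readout: ACOX1 mRNA by Fluidigm qRT-PCR, housekeeping-normalized; bidirectional fit vs DMSO baseline.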

[3] = read-out: Alkaline Phosphatase, Placental (ALPP) gene, ALPP (gene 250); test: LTEA_HepaRG_ALPP: Life Technologies and Expression Analysis (LTEA) Assay for Alkaline Phosphatase, Placental (ALPP) gene using HepaRG (AID 2283468)
How it was run: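 Expression of ALPP was quantified by qRT-PCR against three housekeeping genes in human HepaRG cultures treated for 48 h with an eight-point concentration series up to 100 uM. Activity in either direction was fitted relative to 0.5% DMSO.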

[4] = read-out: Bcl-2 (BAD) gene, BAD (gene 572); test: LTEA_HepaRG_BAD: Life Technologies and Expression Analysis (LTEA) Assay for Bcl-2 (BAD) gene using HepaRG (AID 2283469)
How it was run: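 HepaRG, 48 h exposure, 8-pt half-log curve from 100 uM in 0.5% DMSO, duplicates. Readout: TaqMan qRT-PCR for BAD mRNA, housekeeping-normalised (ACTB/GAPDH/POLR2A); gain or loss fitted against DMSO baseline.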

[5] = read-out: Bcl-2 (BAX) gene, BAX (gene 581); test: LTEA_HepaRG_BAX: Life Technologies and Expression Analysis (LTEA) Assay for Bcl-2 (BAX) gene using HepaRG (AID 2283470)
How it was run: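 Human HepaRG cells treated in duplicate for 48 h across eight concentrations (max 100 uM, 0.5% DMSO); BAX expression measured by qRT-PCR.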

[6] = read-out: adenosine kinase (ADK) gene, ADK (gene 132); test: LTEA_HepaRG_ADK: Life Technologies and Expression Analysis (LTEA) Assay for adenosine kinase (ADK) gene using HepaRG (AID 2283471)
How it was run: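 Read-out is ADK transcript level measured by qRT-PCR and normalised to three housekeeping genes. Cells are human HepaRG, dosed for 48 h at up to 100 uM in 0.5% DMSO. Gain or loss of signal is fitted against DMSO controls.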

[7] = read-out: Alpha-fetoprotein (AFP) gene, AFP (gene 174); test: LTEA_HepaRG_AFP: Life Technologies and Expression Analysis (LTEA) Assay for Alpha-fetoprotein (AFP) gene using HepaRG (AID 2283472)
How it was run: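 Measures AFP mRNA change in HepaRG after 48 h chemical exposure (8 half-log concentrations, highest 100 uM, 0.5% DMSO). Fold change relative to DMSO, fitted in both directions.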

[8] = read-out: BCL2L11 (gene 10018); test: LTEA_HepaRG_BCL2L11: Life Technologies and Expression Analysis (LTEA) Assay for Bcl-2 (BCL2L11) gene using HepaRG (AID 2283473)
How it was run: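 Cells were plated, cultured 48 h, switched to serum-free induction medium, then dosed in duplicate for 48 h at eight half-log concentrations up to 100 uM. Lysates underwent RNA isolation and TaqMan qRT-PCR; gain or loss versus DMSO was fitted.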

[9] = read-out: Apolipoprotein A-V (APOA5) gene, APOA5 (gene 116519); test: LTEA_HepaRG_APOA5: Life Technologies and Expression Analysis (LTEA) Assay for Apolipoprotein A-V (APOA5) gene using HepaRG (AID 2283474)
How it was run: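 Human liver HepaRG cells are treated 48 h with test chemicals (100 uM top, half-log dilutions, 0.5% DMSO). APOA5 mRNA induction or loss is measured by qRT-PCR relative to vehicle.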

[10] = read-out: Apoptosis regulator Bcl-2 (Homo sapiens) (UniProt P10415); test: LTEA_HepaRG_BCL2: Life Technologies and Expression Analysis (LTEA) Assay for Bcl-2 gene using HepaRG (AID 2283475)
How it was run: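 Each chemical was tested in duplicate on HepaRG cultures held in serum-free induction medium for 48 h, highest concentration 100 uM with half-log dilutions. Transcript levels came from multiplexed qRT-PCR, normalised to housekeeping genes; activity was scored in either direction relative to DMSO.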

[11] = read-out: Bcl-2 (BID) gene, BID (gene 637); test: LTEA_HepaRG_BID: Life Technologies and Expression Analysis (LTEA) Assay for Bcl-2 (BID) gene using HepaRG (AID 2283476)
How it was run: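 Assay used HepaRG hepatic cells treated 48 h in serum-free medium with half-log dilutions from 100 uM. Endpoint: BID mRNA, qRT-PCR, normalized to ACTB/GAPDH/POLR2A.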

[12] = read-out: Caspase-3 (Homo sapiens) (UniProt P42574); test: LTEA_HepaRG_CASP3: Life Technologies and Expression Analysis (LTEA) Assay for cysteine-aspartic acid protease (CASP3) using HepaRG (AID 2283477)
How it was run: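 In HepaRG liver cells dosed for 48 h at up to 100 uM (eight-point, duplicate), CASP3 expression changes are scored by qRT-PCR. Activity is fitted in both directions with 0.5% DMSO as baseline.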

[13] = read-out: Cytochrome P450 (CYP24A1), CYP24A1 (gene 1591); test: LTEA_HepaRG_CYP24A1: Life Technologies and Expression Analysis (LTEA) Assay for Cytochrome P450 (CYP24A1) using HepaRG (AID 2283478)
How it was run: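 Human liver HepaRG cultures receive each chemical for 48 h across an eight-point half-log series topping at 100 uM in 0.5% DMSO. Induction or suppression of CYP24A1 mRNA is scored relative to vehicle after housekeeping-gene normalization.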

[14] = read-out: Cytochrome P450 (CYP1A2), CYP1A2 (gene 1544); test: LTEA_HepaRG_CYP1A2: Life Technologies and Expression Analysis (LTEA) Assay for Cytochrome P450 (CYP1A2) using HepaRG (AID 2283479)
How it was run: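 Assesses CYP1A2 mRNA in human HepaRG liver cells after 48 h chemical exposure at up to 100 uM. Values come from qRT-PCR with bidirectional curve fitting relative to DMSO.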

[15] = read-out: cysteine-aspartic acid protease (CASP8), CASP8 (gene 841); test: LTEA_HepaRG_CASP8: Life Technologies and Expression Analysis (LTEA) Assay for cysteine-aspartic acid protease (CASP8) using HepaRG (AID 2283480)
How it was run: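 qRT-PCR readout of CASP8 mRNA, normalized to three housekeeping genes, after 48 h chemical exposure of HepaRG cells; 8-point half-log series, top 100 uM, 0.5% DMSO vehicle. Bidirectional curve fitting against DMSO baseline.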

[16] = read-out: Cytochrome P450 (CYP2B6), CYP2B6 (gene 1555); test: LTEA_HepaRG_CYP2B6: Life Technologies and Expression Analysis (LTEA) Assay for Cytochrome P450 (CYP2B6) using HepaRG (AID 2283481)
How it was run: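 Using 48 h treatment of HepaRG cells in serum-free induction medium, concentrations spanned half-log steps from 100 uM in 0.5% DMSO vehicle. CYP2B6 mRNA induction or loss is scored by qRT-PCR against DMSO.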

[17] = read-out: Cytochrome P450 2C19 (Homo sapiens) (UniProt P33261); test: LTEA_HepaRG_CYP2C19: Life Technologies and Expression Analysis (LTEA) Assay for CYP2C19 using HepaRG (AID 2283482)
How it was run: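 Human HepaRG liver cells received test chemicals for 48 h (highest 100 uM, half-log dilutions in 0.5% DMSO). CYP2C19 mRNA induction or loss is read by multiplexed qRT-PCR and fitted in both directions versus vehicle.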

[18] = read-out: CYP2C8 (gene 1558); test: LTEA_HepaRG_CYP2C8: Life Technologies and Expression Analysis (LTEA) Assay for CYP2C8 using HepaRG (AID 2283483)
How it was run: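 HepaRG (human liver line), 48 h chemical exposure, 8-pt half-log series from 100 uM, 0.5% DMSO vehicle. Readout: CYP2C8 transcript by qRT-PCR, housekeeping-normalized. Bidirectional fit vs DMSO baseline.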

[19] = read-out: CYP2C9 (gene 1559); test: LTEA_HepaRG_CYP2C9: Life Technologies and Expression Analysis (LTEA) Assay for CYP2C9 using HepaRG (AID 2283484)
How it was run: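 HepaRG, 48 h dosing, 8-pt half-log series, top 100 uM, 0.5% DMSO vehicle. Read-out: CYP2C9 transcript by TaqMan qRT-PCR, housekeeping-normalized (ACTB/GAPDH/POLR2A). Gain or loss fitted vs DMSO baseline.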

[20] = read-out: CYP2E1 (gene 1571); test: LTEA_HepaRG_CYP2E1: Life Technologies and Expression Analysis (LTEA) Assay for CYP2E1 using HepaRG (AID 2283485)
How it was run: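 Assay uses 48 h exposure of HepaRG hepatic cells, eight concentrations to 100 uM. Expression of CYP2E1 is quantified by TaqMan qRT-PCR with ACTB, GAPDH and POLR2A normalization; curves fitted in both directions relative to vehicle.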

Chain of Apoptosis regulator Bcl-2 (Homo sapiens) (P10415 whole entry, looked up): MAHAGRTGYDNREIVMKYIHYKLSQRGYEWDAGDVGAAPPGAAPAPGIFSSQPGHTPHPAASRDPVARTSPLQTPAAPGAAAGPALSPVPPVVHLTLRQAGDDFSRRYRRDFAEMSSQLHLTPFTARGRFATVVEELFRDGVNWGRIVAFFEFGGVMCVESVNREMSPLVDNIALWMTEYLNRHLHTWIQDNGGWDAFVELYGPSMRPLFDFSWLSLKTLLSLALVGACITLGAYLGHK
Chain of Caspase-3 (Homo sapiens) (P42574 whole entry, looked up): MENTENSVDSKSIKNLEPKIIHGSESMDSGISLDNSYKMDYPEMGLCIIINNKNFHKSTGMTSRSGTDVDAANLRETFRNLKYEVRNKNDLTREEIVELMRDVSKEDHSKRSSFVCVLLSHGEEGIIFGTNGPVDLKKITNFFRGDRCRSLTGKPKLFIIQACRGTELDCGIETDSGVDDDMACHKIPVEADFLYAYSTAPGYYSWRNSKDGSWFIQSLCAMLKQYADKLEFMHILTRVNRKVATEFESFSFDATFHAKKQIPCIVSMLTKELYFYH
Chain of Cytochrome P450 2C19 (Homo sapiens) (P33261 whole entry, looked up): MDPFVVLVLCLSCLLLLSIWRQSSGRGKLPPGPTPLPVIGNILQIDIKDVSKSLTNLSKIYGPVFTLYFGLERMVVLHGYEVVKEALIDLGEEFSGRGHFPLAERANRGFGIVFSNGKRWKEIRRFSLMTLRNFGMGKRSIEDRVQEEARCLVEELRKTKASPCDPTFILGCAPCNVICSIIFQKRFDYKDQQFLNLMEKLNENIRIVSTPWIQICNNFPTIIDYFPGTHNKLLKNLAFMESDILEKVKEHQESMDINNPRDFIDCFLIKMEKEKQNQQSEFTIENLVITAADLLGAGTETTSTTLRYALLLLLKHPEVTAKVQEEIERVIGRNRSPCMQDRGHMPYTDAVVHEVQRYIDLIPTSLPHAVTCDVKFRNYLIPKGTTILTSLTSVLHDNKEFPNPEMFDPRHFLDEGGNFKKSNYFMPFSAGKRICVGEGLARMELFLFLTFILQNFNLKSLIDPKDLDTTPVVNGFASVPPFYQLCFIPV

CCCCCCCCCc1ccc(O)cc1
outcome [1]: inactive
outcome [2]: inactive
outcome [3]: inactive
outcome [4]: inactive
outcome [5]: inactive
outcome [6]: inactive
outcome [7]: inactive
outcome [8]: inactive
outcome [9]: inactive
outcome [10]: inactive
outcome [11]: inactive
outcome [12]: inactive
outcome [13]: inactive
outcome [14]: inactive
outcome [15]: inactive
outcome [16]: inactive
outcome [17]: inactive
outcome [18]: inactive
outcome [19]: inactive
outcome [20]: inactive

c1cc2ccc3cccc4ccc(c1)c2c34
outcome [1]: inactive
outcome [2]: inactive
outcome [3]: inactive
outcome [4]: inactive
outcome [5]: inactive
outcome [6]: inactive
outcome [7]: inactive
outcome [8]: inactive
outcome [9]: inactive
outcome [10]: inactive
outcome [11]: inactive
outcome [12]: inactive
outcome [13]: inactive
AC50 [14]: 50 µM (active)
outcome [15]: inactive
AC50 [16]: 6.95 µM (active)
AC50 [17]: 4.34 µM (active)
AC50 [18]: 4.67 µM (active)
outcome [19]: inactive
AC50 [20]: 29.6 µM (active)

N#Cc1ccc(N(CC(N)=O)CC(F)(F)F)cc1C(F)(F)F
outcome [1]: inactive
outcome [2]: inactive
outcome [3]: inactive
outcome [4]: inactive
outcome [5]: inactive
outcome [6]: inactive
outcome [7]: inactive
outcome [8]: inactive
outcome [9]: inactive
outcome [10]: inactive
outcome [11]: inactive
outcome [12]: inactive
outcome [13]: inactive
outcome [14]: inactive
outcome [15]: inactive
AC50 [16]: 0.159 µM (active)
AC50 [17]: 19.3 µM (active)
outcome [18]: inactive
outcome [19]: inactive
AC50 [20]: 0.537 µM (active)

CC(C)(c1ccccc1)c1ccc(O)cc1
outcome [1]: inactive
outcome [2]: inactive
outcome [3]: inactive
outcome [4]: inactive
outcome [5]: inactive
outcome [6]: inactive
AC50 [7]: 77.8 µM (active)
outcome [8]: inactive
AC50 [9]: 78.3 µM (active)
outcome [10]: inactive
outcome [11]: inactive
outcome [12]: inactive
outcome [13]: inactive
AC50 [14]: 75.5 µM (active)
outcome [15]: inactive
AC50 [16]: 11.8 µM (active)
outcome [17]: inactive
outcome [18]: inactive
outcome [19]: inactive
outcome [20]: inactive

CC(C)C(=O)OCC(C)(C)C(OC(=O)C(C)C)C(C)C (stereo not given)
outcome [1]: inactive
outcome [2]: inactive
outcome [3]: inactive
outcome [4]: inactive
outcome [5]: inactive
outcome [6]: inactive
outcome [7]: inactive
outcome [8]: inactive
outcome [9]: inactive
outcome [10]: inactive
outcome [11]: inactive
outcome [12]: inactive
outcome [13]: inactive
outcome [14]: inactive
outcome [15]: inactive
outcome [16]: inactive
outcome [17]: inactive
outcome [18]: inactive
outcome [19]: inactive
outcome [20]: inactive

O=C(NC(=O)c1cc(F)c(F)cc1Cl)Nc1cc(F)ccc1N1CCC(C(=O)O)CC1
outcome [1]: inactive
outcome [2]: inactive
outcome [3]: inactive
outcome [4]: inactive
outcome [5]: inactive
outcome [6]: inactive
outcome [7]: inactive
outcome [8]: inactive
outcome [9]: inactive
outcome [10]: inactive
outcome [11]: inactive
outcome [12]: inactive
outcome [13]: inactive
outcome [14]: inactive
outcome [15]: inactive
outcome [16]: inactive
outcome [17]: inactive
outcome [18]: inactive
outcome [19]: inactive
AC50 [20]: 10.3 µM (active)
